Test [1] can be described thus: Nuclear factor erythroid 2-related factor 2/antioxidant responsive element (Nrf2/ARE) small molecule agonists: qHTS cell viability counter screen in human keratinocytes (AID 1919968; active = well fitted curve in the direction sought with a large enough effect in the repeat runs; an effect the other way counts as inactive or inconclusive; also: nearly all actives have a fitted effect of over 55% in size). In short, it runs like this:
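Parallel cytotoxicity read: KeratinoSens HaCaT cells, compound treatment 23 h, viability by CellTiter-Fluor fluorescence 1 h post-reagent.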
(In general: In qHTS, concentration-response curves come from the screen itself.)

Test [2] can be described thus: Nuclear factor erythroid 2-related factor 2/antioxidant responsive element (Nrf2/ARE) small molecule agonists: luciferase reporter gene qHTS assay in human keratinocytes (AID 1919969). Also: nearly all actives have a fitted effect of over 35% in size. In general terms: Reporter assays use an easily measured gene product as a stand-in for the process of interest.
In test [3] the target is Gonadotropin-releasing hormone receptor (Homo sapiens) (UniProt P30968). The test can be described thus: Human gonadotropin-releasing hormone receptor (GnRHR) small molecule agonists, calcium flux assay in GnRHR-HEK293 cells (AID 1920063). Also: nearly all actives have a fitted effect of over 35% in size. Also: potency is read from the fitted curve at half-maximal effect. In outline: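 Calcium flux, agonist mode, human GnRHR stably integrated in HEK293; dye 1 h at 37 C before compound; Ex/Em=480/540 kinetic read, 3 min; 15 concentrations, triplicate.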

Test [4] addresses KiSS-1 receptor (Homo sapiens) (UniProt Q969F8). Put plainly: Human kisspeptin (KISS1R) small molecule agonists, calcium flux assay in KISS1R-HEK293 cells (AID 1920064; active = well fitted curve in the direction sought with a large enough effect in the repeat runs; an effect the other way counts as inactive or inconclusive). In short, it runs like this: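 Triplicate 15-concentration series were applied to dye-loaded human KISS1R HEK293 cells, and agonist-evoked calcium fluorescence was captured for 3 min.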
Test [5] can be described thus: G protein-coupled receptor (GPCR) small molecule agonists, calcium flux assay: HEK293 wild type cell line counter screen (AID 1920065). In short, it runs like this: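 Non-specific calcium responders were flagged by adding DMSO-dissolved compounds to dye-loaded cells and reading 480/540 nm fluorescence each second for 3 min; ATP served as positive control.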
(In general: A change in cytosolic calcium serves as a functional read-out for many receptors and channels.)

The nature of test [6]: p53 small molecule agonists, cell-based qHTS assay with human liver microsomes (AID 1963577).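 Also: p53 response element beta-lactamase reporter cells with liver microsomes plus NADPH.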 In outline: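 16 h, 37 C exposure of p53RE-bla cells to compounds with human liver microsomes and NADPH (0.5 mg/mL final each); detection via LiveBLAzer mixture, 2 h dark at room temperature.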
A short description of test [7]: p53 small molecule agonists, cell-based qHTS assay with rat liver microsomes (AID 1963578). In outline:
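With rat liver microsomes and NADPH present (0.5 mg/mL final each), p53RE-bla cells are treated with compound for 16 h at 37 C. LiveBLAzer detection mixture is then applied for 2 h at room temperature in the dark.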

Test [8] is described as follows: p53 small molecule agonists, cell-based qHTS assay with human liver microsomes: qHTS cell viability counter screen (AID 1963579). Also: nearly all actives have a fitted effect of over 45% in size. In short, it runs like this: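 In this multiplexed counter screen, the reporter plates were subsequently treated with CellTiter-Glo so that cell viability, reflected by luminescence, could be recorded for p53RE-bla cells dosed 16 h with compounds under microsomal activation (HLM and NADPH).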

Test [9] in a line: p53 small molecule agonists, cell-based qHTS assay with rat liver microsomes: qHTS cell viability counter screen (AID 1963580). Also: nearly all actives have a fitted effect of over 45% in size. In short, it runs like this: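 Cytotoxicity counter screen: intracellular ATP measured by CellTiter-Glo luminescence in the same wells as the beta-lactamase reporter read, on HCT-116 p53RE-bla cells exposed 16 h at 37 C to compounds with rat liver microsomes and NADPH, each 0.5 mg/mL final.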

The nature of test [10]: p53 small molecule agonists, cell-based qHTS assay: qHTS cell viability counter screen (AID 1963581). Also: nearly all actives have a fitted effect of over 45% in size. In outline:
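Multiplexed with the reporter read, a CellTiter-Glo step (30 min, room temperature) gauges ATP-based viability of HCT-116 p53RE-bla cells after 16 h compound incubation at 37 C.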

Test [11] is described as follows: p53 small molecule agonists, cell-based qHTS assay (AID 1963582; active = well fitted activation curve with a large enough effect in the signal ratio in the repeat runs, not every such curve was filed as active; the % refers to the signal ratio). In outline:
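Beta-lactamase reporter cells (p53RE-bla) treated with compounds for 16 h at 37 C; FRET substrate, 2 h, room temperature; fluorescence intensity.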

Test [12] concerns the target 5-hydroxytryptamine receptor 2A (Homo sapiens) (UniProt P28223). The test can be described thus: 5-hydroxytryptamine receptor 2A (HTR2A) small molecule antagonists, cell-based qHTS assay (AID 1963586). Also: nearly all actives have a fitted effect of over 45% in size. In outline: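 CHO cells stably expressing human HTR2A were plated for 18 h at 37 C, then loaded with calcium dye for 1 h. Compounds were preincubated 5 min at room temperature before DOI (4 nM solution) was added. Kinetic fluorescence was read for 3 min.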

Test [13] has the same target. Put plainly: 5-hydroxytryptamine receptor 2A (HTR2A) small molecule agonists, cell-based qHTS assay (AID 1963587). Also: nearly all actives have a fitted effect of over 30% in size. In outline:
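CHO cells stably expressing human HTR2A, plated 18 h, loaded with calcium dye 1 h at 37 C. Agonist mode: compounds added and intracellular calcium fluorescence recorded kinetically for 2 min at 1 sec intervals.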

Test [14] addresses Muscarinic acetylcholine receptor M1 (Homo sapiens) (UniProt P11229). The test can be described thus: Cholinergic receptor muscarinic 1 (CHRM1) small molecule antagonists, cell-based qHTS assay (AID 1963588). Also: nearly all actives have a fitted effect of over 40% in size. In outline:
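Compounds were tested at 15 concentrations in three independent runs. Dye-loaded CHRM1-CHO cells were exposed 5 min at room temperature before stimulation by acetylcholine added at 50nM. Intracellular calcium was read kinetically on FDSS for 3 min.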

The target of test [15] is Beta-2 adrenergic receptor (Homo sapiens) (UniProt P07550). Put plainly: Adrenergic beta2 receptor (ADRB2) small molecule antagonists, cell-based qHTS assay (AID 1963592). Also: series mostly up to about 92 µM; nearly all actives have a fitted effect of over 50% in size. In short, it runs like this: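 Assay format: CHO-ADRB2 cells, 18-20hr seeding at 37C/5% CO2, then compound plus 1nM isoproterenol agonist mix for 0.5hr RT. Homogeneous time-resolved fluorescence cAMP detection after 1hr, expressed as 665/615 nm ratio.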

Test [16] concerns the target D(2) dopamine receptor (Homo sapiens) (UniProt P14416). The test can be described thus: Dopamine D2 receptor (DRD2) small molecule agonists, cell-based qHTS assay (AID 1963594). Also: nearly all actives have a fitted effect of over 35% in size. In outline: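 HEK293 cells stably expressing human DRD2, pre-treated with PDE inhibitor Ro20-1724 (0.1 mM final) and compound 10 min at room temperature, then stimulated with NKH477 (200nM […]) for 30 min. cAMP read by HTRF (665/620 nm).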

For test [17] the target is unchanged. Put plainly: Dopamine D2 receptor (DRD2) small molecule antagonists, cell-based qHTS assay (AID 1963595; active = well fitted inhibition curve with a large enough effect in the signal ratio in the repeat runs, with a control signal flat; the % refers to the signal ratio). In short, it runs like this:
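Antagonist mode in DRD2-HEK293 cells: after compound addition with 0.1 mM Ro20-1724, cells received quinpirole (12 nM) and NKH477 (200 nM) for 30 min at room temperature; HTRF cAMP read after 1 h detection.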

Test [18] deals with Muscarinic acetylcholine receptor M1 (Homo sapiens) (UniProt P11229). The test can be described thus: Cholinergic receptor muscarinic 1 (CHRM1) small molecule agonists, cell-based qHTS assay (AID 1963589). Also: nearly all actives have a fitted effect of over 35% in size. In outline:
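qHTS, 15-point titration, 3 independent runs: compounds pin-transferred onto dye-loaded CHRM1-CHO cells (human M1), calcium fluorescence followed every second to detect agonism.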

The nature of test [19]: cAMP Responsive Elements (CRE) small molecule agonists, cell-based qHTS assay (AID 1963590). In short, it runs like this: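 Quantitative HTS for CRE agonists: HEK 293T CRE-bla cells, overnight plating, 3 h compound incubation at 37 C/5% CO2, then 2 h room-temperature LiveBLAzer B/G FRET substrate loading.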
Test [20] is described as follows: cAMP Responsive Elements (CRE) small molecule antagonists, cell-based qHTS assay (AID 1963591; active = well fitted inhibition curve with a large enough effect in the signal ratio in the repeat runs, not every such curve was filed as active; the % refers to the signal ratio). In outline:
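Fluorescence intensity from cleaved LiveBLAzer B/G substrate (2 h, room temperature) quantified CRE-bla activity in HEK 293T cells exposed 3 h to compound with 0.25 uM final NKH477.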

Values without a mark were called inactive. Results filed as inconclusive are left out. Calls of active or inactive are those of the source. Unless noted, calls follow the shape of the full dose curve.

The text below walks through data of PubChem BioAssay (Tox21).

Chain of Muscarinic acetylcholine receptor M1 (Homo sapiens) (P11229 whole entry, looked up): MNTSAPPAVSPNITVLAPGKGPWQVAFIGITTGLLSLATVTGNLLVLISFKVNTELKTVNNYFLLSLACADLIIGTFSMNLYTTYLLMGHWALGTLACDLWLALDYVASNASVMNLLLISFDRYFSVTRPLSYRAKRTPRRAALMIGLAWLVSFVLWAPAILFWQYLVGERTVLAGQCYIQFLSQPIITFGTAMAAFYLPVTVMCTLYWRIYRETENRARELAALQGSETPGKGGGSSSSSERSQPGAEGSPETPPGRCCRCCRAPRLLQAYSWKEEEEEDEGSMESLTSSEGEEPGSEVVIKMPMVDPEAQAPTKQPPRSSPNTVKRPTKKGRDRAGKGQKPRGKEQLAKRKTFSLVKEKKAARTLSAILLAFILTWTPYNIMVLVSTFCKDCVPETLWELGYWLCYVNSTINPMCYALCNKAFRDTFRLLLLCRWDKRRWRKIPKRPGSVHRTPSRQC
Chain of 5-hydroxytryptamine receptor 2A (Homo sapiens) (P28223 whole entry, looked up): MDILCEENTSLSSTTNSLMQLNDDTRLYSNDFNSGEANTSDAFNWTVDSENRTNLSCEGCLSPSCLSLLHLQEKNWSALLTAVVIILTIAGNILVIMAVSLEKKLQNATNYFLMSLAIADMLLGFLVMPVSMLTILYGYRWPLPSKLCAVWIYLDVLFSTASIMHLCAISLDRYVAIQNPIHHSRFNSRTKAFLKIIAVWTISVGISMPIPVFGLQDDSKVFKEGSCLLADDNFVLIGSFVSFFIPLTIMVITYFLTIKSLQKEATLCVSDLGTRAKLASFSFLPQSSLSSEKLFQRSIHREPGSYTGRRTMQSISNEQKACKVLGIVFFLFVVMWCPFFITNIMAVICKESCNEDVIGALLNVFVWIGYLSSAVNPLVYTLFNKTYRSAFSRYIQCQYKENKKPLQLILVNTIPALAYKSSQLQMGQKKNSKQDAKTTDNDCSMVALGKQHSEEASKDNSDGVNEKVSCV
Chain of Gonadotropin-releasing hormone receptor (Homo sapiens) (P30968 whole entry, looked up): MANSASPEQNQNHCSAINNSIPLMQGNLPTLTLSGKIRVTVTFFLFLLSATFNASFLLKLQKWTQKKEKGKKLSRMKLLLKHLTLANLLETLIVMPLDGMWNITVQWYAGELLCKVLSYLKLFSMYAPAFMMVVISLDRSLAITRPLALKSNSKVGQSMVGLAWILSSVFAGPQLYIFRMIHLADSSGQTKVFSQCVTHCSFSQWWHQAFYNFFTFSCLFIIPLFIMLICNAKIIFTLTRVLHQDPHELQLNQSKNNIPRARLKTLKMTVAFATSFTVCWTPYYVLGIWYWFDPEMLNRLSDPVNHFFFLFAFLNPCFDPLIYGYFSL
Chain of D(2) dopamine receptor (Homo sapiens) (P14416 whole entry, looked up): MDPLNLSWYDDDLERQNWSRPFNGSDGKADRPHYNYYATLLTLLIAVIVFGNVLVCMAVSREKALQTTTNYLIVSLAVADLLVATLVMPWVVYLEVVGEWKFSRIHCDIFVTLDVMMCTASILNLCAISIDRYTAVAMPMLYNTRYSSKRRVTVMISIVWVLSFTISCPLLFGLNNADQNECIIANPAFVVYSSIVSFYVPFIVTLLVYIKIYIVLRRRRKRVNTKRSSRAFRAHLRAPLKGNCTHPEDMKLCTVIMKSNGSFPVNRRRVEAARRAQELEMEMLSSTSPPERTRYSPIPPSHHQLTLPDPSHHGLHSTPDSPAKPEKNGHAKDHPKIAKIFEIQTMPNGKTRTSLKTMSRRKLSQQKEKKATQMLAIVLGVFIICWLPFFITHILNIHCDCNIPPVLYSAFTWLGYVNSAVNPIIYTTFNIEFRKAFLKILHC
Chain of KiSS-1 receptor (Homo sapiens) (Q969F8 whole entry, looked up): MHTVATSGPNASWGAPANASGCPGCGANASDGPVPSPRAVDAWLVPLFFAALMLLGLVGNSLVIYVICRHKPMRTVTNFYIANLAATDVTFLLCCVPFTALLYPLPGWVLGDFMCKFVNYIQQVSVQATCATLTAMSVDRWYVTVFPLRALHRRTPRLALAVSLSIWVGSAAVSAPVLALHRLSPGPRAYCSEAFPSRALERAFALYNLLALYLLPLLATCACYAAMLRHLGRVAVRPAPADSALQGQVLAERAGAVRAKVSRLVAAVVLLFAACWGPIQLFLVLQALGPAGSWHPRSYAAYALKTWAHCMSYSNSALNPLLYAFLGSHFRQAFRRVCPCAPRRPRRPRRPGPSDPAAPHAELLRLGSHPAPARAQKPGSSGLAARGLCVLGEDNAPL
Chain of Beta-2 adrenergic receptor (Homo sapiens) (P07550 whole entry, looked up): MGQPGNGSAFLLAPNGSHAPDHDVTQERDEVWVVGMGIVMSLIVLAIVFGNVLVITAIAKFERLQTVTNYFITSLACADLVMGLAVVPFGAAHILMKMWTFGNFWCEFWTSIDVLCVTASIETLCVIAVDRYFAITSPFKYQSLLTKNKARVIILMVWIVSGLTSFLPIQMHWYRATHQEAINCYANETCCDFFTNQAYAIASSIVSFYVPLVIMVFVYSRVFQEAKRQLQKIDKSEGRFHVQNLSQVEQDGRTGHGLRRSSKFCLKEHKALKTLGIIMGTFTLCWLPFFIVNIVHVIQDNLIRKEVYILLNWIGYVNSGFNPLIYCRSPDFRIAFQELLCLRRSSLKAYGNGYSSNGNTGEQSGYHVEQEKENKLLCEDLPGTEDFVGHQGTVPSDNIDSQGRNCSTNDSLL

With `CC(C)=CCOC(=O)c1ccccc1`, the Potency entry in test [1], in [2], in test [3], in [6], in test [7] and in test [8] was “inactive” throughout. The Potency result in test [9], in test [10], in test [11], in test [12], in [13] and in [14] was “inactive” each time. Besides, the Potency entry in [15], in test [16] and in test [17] was “inactive” in each case. For the same compound, the result in test [4] and in test [5] was inactive.

For `O=C(O)c1ccccc1C(=O)Nc1ccc(S(=O)(=O)Nc2nccs2)cc1`, the Potency result in [1], in [2], in test [3], in [6], in [7] and in test [8] was “inactive” each time. Further, the Potency entry in test [9], in test [10], in test [11], in test [12], in test [13] and in test [18] was “inactive” each time. The Potency entry in [19], in [20], in [15], in test [16] and in [17] was “inactive” in each case. Moreover, the outcome in [4] and in [5] was inactive.

With `CC[C@H](NC(C)C)[C@H](O)c1ccc(O)c2[nH]c(=O)ccc12`, the Potency result in test [1], in [2], in [6], in test [7], in test [8] and in [9] was “inactive” each time. Further, the Potency entry in test [10], in test [11], in test [12], in test [13], in test [14] and in test [18] was “inactive” in each case. The Potency entry in test [16] was “inactive”. Moreover, the Potency in test [3] is 12 nM (active). Further, the result in test [4] and in [5] was inactive.

As to `c1ccc(CNc2ncnc3nc[nH]c23)cc1`, the Potency entry in test [1], in test [2], in [3], in test [6], in test [7] and in [8] was “inactive” each time. In addition, the Potency entry in test [9], in [10], in test [11], in test [12], in test [13] and in [14] was “inactive” throughout. Moreover, the Potency result in [19], in test [20] and in [16] was “inactive” in each case. Moreover, the result in [4] and in [5] was inactive.

Regarding `CCOC(=O)/C=C/C(=O)OCC`, the Potency entry in test [1], in [2], in test [3], in [6], in [7] and in test [8] was “inactive” each time. Further, the Potency result in test [9], in test [10], in test [11], in [12], in test [13] and in test [14] was “inactive” in each case. The Potency entry in test [19], in test [20], in test [15], in test [16] and in test [17] was “inactive” throughout. Besides, the result in test [4] and in test [5] was inactive.

In the case of `CC[C@H](NC(=O)c1cc(F)ccc1NS(=O)(=O)c1cccc2cccnc12)c1ccccc1`, the Potency entry in test [1], in test [2], in test [3], in test [6], in test [7] and in [8] was “inactive” in each case. The Potency result in test [9], in [10], in test [11], in test [12], in test [13] and in [14] was “inactive” in each case. In addition, the Potency entry in test [18], in test [16] and in test [17] was “inactive” throughout. The outcome in [4] and in test [5] was inactive.

For the compound `C=CC(C)(CCC=C(C)C)OC(=O)C(C)C` (centres undefined), the Potency entry in [1], in test [2], in [3], in [6], in test [7] and in test [8] was “inactive” in each case. Further, the Potency entry in test [9], in test [10], in test [11], in test [12], in test [13] and in [14] was “inactive” each time. Moreover, the Potency entry in [19], in test [20], in test [15], in test [16] and in [17] was “inactive” throughout. Also, the result in test [4] and in test [5] was inactive.
